Reference: paper PMC12215968

Target: CCT7 (UniProt Q99832)
Experiment: cross-linking mass spectrometry
Settings: TSTO, in cells

Sequence of CCT7 (Q99832 whole entry): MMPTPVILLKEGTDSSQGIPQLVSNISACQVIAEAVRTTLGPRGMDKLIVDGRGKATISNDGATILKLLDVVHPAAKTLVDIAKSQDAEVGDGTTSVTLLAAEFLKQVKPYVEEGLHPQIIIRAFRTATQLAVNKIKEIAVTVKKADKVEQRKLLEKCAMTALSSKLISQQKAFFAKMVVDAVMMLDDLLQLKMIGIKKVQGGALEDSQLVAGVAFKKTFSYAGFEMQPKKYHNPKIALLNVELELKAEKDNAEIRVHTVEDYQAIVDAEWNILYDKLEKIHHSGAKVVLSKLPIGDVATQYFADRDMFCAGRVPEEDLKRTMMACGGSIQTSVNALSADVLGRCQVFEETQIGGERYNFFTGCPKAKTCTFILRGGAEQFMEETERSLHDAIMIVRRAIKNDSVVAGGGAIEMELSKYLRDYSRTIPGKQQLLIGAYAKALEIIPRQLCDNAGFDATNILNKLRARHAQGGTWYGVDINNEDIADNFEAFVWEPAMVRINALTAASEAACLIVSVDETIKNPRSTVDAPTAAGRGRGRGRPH
Sequence of CCT2, P78371 (P78371 whole entry): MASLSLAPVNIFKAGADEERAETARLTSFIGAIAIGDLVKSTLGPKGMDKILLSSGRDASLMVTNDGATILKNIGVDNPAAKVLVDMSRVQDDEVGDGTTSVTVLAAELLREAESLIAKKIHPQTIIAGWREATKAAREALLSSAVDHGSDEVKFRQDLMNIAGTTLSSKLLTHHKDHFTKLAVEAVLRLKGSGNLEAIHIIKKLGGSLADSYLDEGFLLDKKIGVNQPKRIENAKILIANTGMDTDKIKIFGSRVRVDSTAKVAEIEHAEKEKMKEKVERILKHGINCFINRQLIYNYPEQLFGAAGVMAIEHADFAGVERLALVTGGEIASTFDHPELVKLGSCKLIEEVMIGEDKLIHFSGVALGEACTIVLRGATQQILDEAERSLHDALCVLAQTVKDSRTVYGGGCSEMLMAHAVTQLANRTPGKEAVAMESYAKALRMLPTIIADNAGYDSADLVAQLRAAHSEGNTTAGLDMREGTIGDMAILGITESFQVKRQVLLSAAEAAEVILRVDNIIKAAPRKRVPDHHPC
Sequence of CCT5, P48643 (P48643 whole entry): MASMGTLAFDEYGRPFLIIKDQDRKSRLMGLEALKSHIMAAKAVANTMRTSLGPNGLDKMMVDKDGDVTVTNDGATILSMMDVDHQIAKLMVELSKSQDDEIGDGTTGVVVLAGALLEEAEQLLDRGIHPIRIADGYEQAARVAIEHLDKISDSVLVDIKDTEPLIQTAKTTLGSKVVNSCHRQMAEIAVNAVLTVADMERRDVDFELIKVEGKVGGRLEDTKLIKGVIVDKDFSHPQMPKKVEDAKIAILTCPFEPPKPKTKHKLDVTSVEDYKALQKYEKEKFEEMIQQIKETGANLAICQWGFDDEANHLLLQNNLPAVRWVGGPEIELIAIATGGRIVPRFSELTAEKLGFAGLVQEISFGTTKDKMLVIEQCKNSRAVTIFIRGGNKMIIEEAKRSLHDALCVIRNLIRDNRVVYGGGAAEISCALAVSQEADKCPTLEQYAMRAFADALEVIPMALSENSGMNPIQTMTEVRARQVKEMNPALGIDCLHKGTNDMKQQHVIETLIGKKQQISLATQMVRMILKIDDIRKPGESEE
Sequence of CCT8, P50990 (P50990 whole entry): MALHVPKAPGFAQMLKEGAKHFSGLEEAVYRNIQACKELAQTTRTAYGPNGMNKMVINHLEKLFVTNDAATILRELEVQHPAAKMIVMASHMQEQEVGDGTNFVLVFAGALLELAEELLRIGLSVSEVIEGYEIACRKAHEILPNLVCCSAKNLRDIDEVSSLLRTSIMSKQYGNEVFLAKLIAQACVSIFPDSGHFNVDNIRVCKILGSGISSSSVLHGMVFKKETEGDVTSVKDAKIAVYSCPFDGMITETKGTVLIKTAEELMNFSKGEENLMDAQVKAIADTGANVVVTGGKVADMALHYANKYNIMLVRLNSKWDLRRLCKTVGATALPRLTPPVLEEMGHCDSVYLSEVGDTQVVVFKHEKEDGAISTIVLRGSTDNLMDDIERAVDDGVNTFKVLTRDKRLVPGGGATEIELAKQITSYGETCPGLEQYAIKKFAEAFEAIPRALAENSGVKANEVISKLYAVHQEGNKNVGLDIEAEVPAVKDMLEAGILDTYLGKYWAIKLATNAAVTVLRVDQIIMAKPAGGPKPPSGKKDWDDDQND
Sequence of VBP1, P61758 (P61758 whole entry): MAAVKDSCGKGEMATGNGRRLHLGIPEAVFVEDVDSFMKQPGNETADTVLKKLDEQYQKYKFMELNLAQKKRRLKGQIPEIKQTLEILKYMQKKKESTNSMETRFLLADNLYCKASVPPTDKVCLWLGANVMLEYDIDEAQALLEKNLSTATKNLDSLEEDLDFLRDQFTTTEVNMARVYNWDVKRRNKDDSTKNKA

| Substance | cross-linked residues |
| --- | --- |
| VBP1, P61758 | K189 - K292 |
| CCT5, P48643 | K232 - K250 |
| CCT8, P50990 | K270 - K280 |
| CCT2, P78371 | K248 - K250 |
